Shown are actives, neighbours in structure and some others; about 19% of the full set was active somewhere.
IL-1B inflam inh: inflammasome signaling inhibition, IL-1 beta readout | THP-1 LPS/ATP IL-1B secretion, AlphaLISA, 16 h; stronger effect = lower value | hit rate 4.7% among 360,000 | activity change, % at 57.5 µM; in the data active = activity change below about -50%; inconclusive = mostly about -30% to -49%
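Secreted IL-1B measured by AlphaLISA bead assay after 16 h compound exposure of THP-1 cells; compounds (final up to 57.5 uM) added 1 h before LPS (250 ng/mL) and ATP (1.25 mM) stimulation; lower signal means less secretion.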
TDP1 cell noCPT: qHTS for Inhibitors of human tyrosyl-DNA phosphodiesterase 1 (TDP1): qHTS in cells in absence of CPT. DT40 Tdp1-/- hTDP1 cells, no CPT, ATP luminescence, 48 h. Potency, µM (doses to about 46.2 µM), inactives show top-dose activity change, negative = growth inhibition, actives largely listed as inhibitors. hit rate 15% among 420,000. AID 686978, 2013; note: potency is the fitted concentration of half-maximal effect; nearly all actives have a fitted effect of over 55% in size
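Readout: luminescence from CellTiter-Glo after 30 min in the dark at RT. Cells: DT40 Tdp1-/- with stable hTDP1, 400/well. Exposure: compounds alone, ≥48 hr, 37 °C.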
DT40 TDP1 CPT: DT40-hTDP1 cell growth loss with CPT | hit rate 12% among 420,000 | chicken DT40 Tdp1-/-;hTDP1 cells + 20 nM CPT, ATP luminescence, 48 h | Potency, µM (series often up to 46.2 µM), without a hit: top-dose activity change, negative = growth inhibition, actives largely listed as inhibitors; note: potency is the fitted concentration of half-maximal effect; nearly all actives have a fitted effect of over 55% in size
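Chicken DT40 Tdp1-/- cells complemented with human TDP1, 400 cells/well, exposed to compounds plus 20 nM camptothecin for at least 48 h at 37 C; viability read as ATP content by CellTiter-Glo luminescence.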
HT1080NT lethal: kills 2HG-producing HT-1080-NT fibrosarcoma cells; HT-1080-NT fibrosarcoma viability, CellTiter-Glo ATP luminescence, 48 h; Potency, µM (highest dose often 46.1 µM), for inactives: top-dose activity, negative = less viability, most hits filed as cytotoxic; hit rate 1.6% among 360,000;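 note: NT is the 2HG producing partner of a matched IDH1 knockdown line; potency is the fitted concentration of half-maximal effect; 0% = DMSO-treated cells and -100% = media-only wells without cells; nearly all actives have a fitted effect of over 55% in size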
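Viability of the 2HG-overproducing fibrosarcoma line after 48 hours of compound exposure at 37 degrees C was determined by luminescence with CellTiter-Glo, and concentration-effect curves were then fitted and categorized.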
HT1080 IDH1KD tx: kills HT-1080 cells with IDH1 knockdown; HT-1080 IDH1 knockdown viability, ATP luminescence, 48 h; Potency, µM (titrated, usually from 46.1 µM), inactives show at the highest dose activity, negative = toxicity, actives largely listed as cytotoxic; hit rate 2% among 360,000; AID 686971;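 note: potency is the fitted concentration of half-maximal effect; 0% = DMSO wells and -100% = cell-free medium wells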
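Using the IDH1-knockdown HT-1080 line run in the same batch and compound series as the NT line, viability after 48 h at 37 °C was determined by CellTiter-Glo luminescence and expressed as % activity.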
* hit, by the source's call; ? = inconclusive; / = not tested or not shown; [ ] = remark or other dose. Unless noted, calls come from the whole dose curve; as a rule, active = well fitted curve in the direction sought with a large enough effect; inconclusive = small, poorly fitted or top-dose-only effect, or another doubt; inactive = no such curve, though single readings can be large; an effect the other way counts as inactive or inconclusive. Unless noted, % is set by controls: 0 for no effect and ±100 for the full control effect.

SMILES	IL-1B inflam inh	TDP1 cell noCPT	DT40 TDP1 CPT	HT1080NT lethal	HT1080 IDH1KD tx
Brc1ccc2ncc3ccccc3c2c1	-15	?	?	10%	3%
O=C(Nc1cccc(Cl)c1)c1ccc(OC(=S)N2CCOCC2)cc1	11	?	?	?	?
COC(=O)c1ccccc1NC(=O)CN1CCN(c2ccccn2)CC1	16	-10%	-2%	0%	3%
Cc1ccc(S(=O)(=O)N2CCN(c3nn(C)c(=O)n(C)c3=O)CC2)cc1C	-2	?	7.3µM*	-10%	-3%
O=Cc1cccnc1SCc1ccccc1	54	1.5µM*	2.3µM*	?	?
O=S1(=O)NC(C2CC2c2ccccc2)CCO1 (stereo unspecified)	-8	-9%	?	10%	11%
Cc1ccc(NC(=O)C2CCCN(c3ncnc4c3nc3n4CCCCC3)C2)nc1 (stereo unspecified)	25	8.2µM*	13µM*	1%	-14%
CO[C@@H]1CN(C)C(=O)c2ccc(NC(=O)C3CCCC3)cc2OC[C@@H](C)N(Cc2ccc(F)cc2)C[C@H]1C	0	?	?	-19%	-21%
CCNc1nc2c(c(=O)n(C)c(=O)n2C)n1CCCc1ccccc1	-9	5.8µM*	12µM*	-27%	-15%
CCOC(=O)N1CCN(CC(O)COc2ccc(C)cc2C(C)(C)C)CC1 (stereo unspecified)	0	?	?	10%	0%
COCCOC(=O)C1=C(C)NC(=S)NC1/C=C/c1ccccc1 (stereo unspecified)	3	?	-22%	8%	5%
CN(C)C(CNC(=O)c1cc(S(=O)(=O)N(C)c2ccc(F)cc2)ccc1Cl)c1ccco1 (stereo unspecified)	6	7.3µM*	9.2µM*	2%	5%
Cc1ccc(S(=O)(=O)N2CCCCC2)cc1NC(=O)CNc1ccc(C(F)(F)F)cc1	?	?	?	-22%	-15%
CCCCCCCC/C=C\CCCCCCCC(=O)N[C@@H](CO)Cc1ccc(O)cc1	/	11µM*	12µM*	/	/
Cc1ccc2nc(NC(=O)CCNS(=O)(=O)c3cccs3)sc2c1	?	?	?	-27%	-27%
CCOc1ccc(/C=N/NC(=O)Cc2ccccc2)cc1CN1CC2CC(C1)c1cccc(=O)n1C2 (stereo unspecified)	-104*	21µM*	?	-29%	?
COc1ccccc1NC(=O)Nc1nnc([C@H]2C[C@H](O)[C@@H](CO)O2)s1	0	-3%	-26%	6%	9%
COc1ccccc1OCC(=O)Nc1nc(-c2ccc(S(=O)(=O)N3CCOCC3)cc2)cs1	11	13µM*	21µM*	-1%	-8%
CCOC(=O)c1c(CSc2ccccc2)n(C)c2cc(Br)c(O)c(CN(C)C)c12	-86*	15µM*	21µM*	?	?
O=C(Nc1ccc(CN2CCOCC2)cc1)c1ccc(-c2cccc(Cl)c2)o1	-60*	?	?	0%	-4%
C=CCN(C(=O)CCC(=O)Nc1cc(C)on1)C(C(=O)NC1CCCC1)c1ccc(CC)cc1 (stereo unspecified)	-9	15µM*	?	-10%	-20%
O=C1Nc2ccccc2OC1CC(=O)N1CCN(c2cccc(C(F)(F)F)c2)CC1 (stereo unspecified)	?	?	?	-15%	20µM*
O=C(Cn1c(=O)n(CCCC(=O)NC2CCCC2)c(=O)c2ccccc21)NCCC1=CCCCC1	9	-5%	-26%	-10%	-6%
NS(=O)(=O)c1cccc(NC(=O)COC(=O)CCC2CCCC2)c1	-3	3%	16%	6%	18%
Cc1cc(-c2ccnc(-n3ncc(C(=O)NCC4CCCO4)c3C3CC3)n2)c(C)s1 (stereo unspecified)	/	?	-2%[9.04 µM]	/	/
SMILES	IL-1B inflam inh	TDP1 cell noCPT	DT40 TDP1 CPT	HT1080NT lethal	HT1080 IDH1KD tx
COc1ccc(Cl)c(N2CCN(CCCNC(=O)Nc3ccc(C)cc3)CC2)c1	-56*	?	?	?	?
Cc1cccc(NNC(N)=S)c1C	-7	-9%	?	-5%	-7%
CCOc1ccccc1CNC(=O)C1CCN(S(=O)(=O)c2c(C)noc2/C=C/c2ccc(C)cc2)CC1	/	-28%	?	/	/
CCCS(=O)(=O)NC(=O)C1(C)CCN(C(=O)c2cccc3ccccc23)C1 (stereo unspecified)	31	18%	-11%	9%	?
CCOc1ccccc1N1C(=O)CC(Sc2n[nH]c(-c3ccccc3)n2)C1=O (stereo unspecified)	0	0.65µM*	0.65µM*	26%	?
COc1ccc2[nH]c3c(c(=O)c2c1)CCCC3	10	-27%	?	?	9%
COCCN(C(=O)COC(=O)CCCOc1ccc(OC)cc1)c1c(N)n(Cc2ccccc2)c(=O)[nH]c1=O	-1	-4%	-14%	-2%	-18%
Cc1nc2ccccc2c(=O)n1/N=C/c1ccc(F)cc1	-18	15%	-1%	11%	?
COc1cc(=O)n2c(c1C(=O)N(C)Cc1nccs1)CCN(Cc1c(F)ccc(F)c1F)CC2	/	-2%	6%	/	/
COc1ccc(N2C(=O)/C(=C/c3cccs3)NC2=S)cc1	-6	5.8µM*	1.5µM*	-7%	8%
COc1ccc(Nc2ccc3c(c2)=NC2(CCCCC2)[N+]=3[O-])cc1	-97*	2.6µM*	2.6µM*	?	?
COc1cccc(Cn2c(=O)cnc3cnc(N4CCN(C)CC4)nc32)c1	/	-13%	?	/	/
Cc1cccc(/C=C/c2onc(C)c2S(=O)(=O)N2CCC(C(=O)NC(C)(C)C)CC2)c1	3	?	?	2%	4%
CCCCNC(=O)C[C@@H]1C[C@@]2(C(=O)OC)CC(C)(C)CC=C2N(Cc2ccc3c(c2)OCO3)C1=O	-16	?	16µM*	-19%	-15%
Nc1ccn([C@H]2CC[C@@H](CO)O2)c(=O)n1	2	11µM*	7.5µM*	15%	-1%
CCCc1nnc(NC(=O)CCS(=O)(=O)Cc2ccccc2)s1	0	?	?	?	12%
Cc1cc(NC(=O)CCC(=O)N(CCC(C)C)C(C(=O)NCC2CCCO2)c2ccccc2C)no1 (stereo unspecified)	-57*	?	-11%	-8%	-10%
CCOc1ccc2oc(=O)cc(CN3CCN(c4ccc(Cl)cc4)CC3)c2c1	/	26µM*	23µM*	/	/
Cc1csc2nc(COc3ccccc3NC(=O)c3ccccc3Cl)cc(=O)n12	/	3.7µM*	4.6µM*	/	/
C=CCNc1oc(-c2cccs2)nc1C#N	-4	-15%	7%	-24%	-3%
COc1ccc(-c2coc3cc4oc(=O)c5ccccc5c4cc23)cc1F	43	0.65µM*	0.82µM*	?	?

Assay outcomes from PubChem.
